The record followed here is the supplement of paper PMC9925115.

± gives the uncertainty stated by the source.

The assay has as its system FLX1. As to the kind of experiment: cell viability z-score within plate (CellTiter-Glo), mean of 3 biological replicates; higher = higher viability relative to plate (less growth inhibition). The conditions noted are these: 2 µM; time (hr): 120. As for the experimental part: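 FLX1 fibrolamellar carcinoma cells (DNAJB1-PRKACA fusion), 600 cells/well in 384-well plates, treated with a Selleck kinase inhibitor library (L1200) at 2 uM for 5 days (120 hr); viability by CellTiter-Glo. A z-score was computed within each plate and averaged over three biological replicates.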
For orientation: Cellular ATP, detected with luciferase, serves as a proxy for viable cell number.
For `C[C@@]1(C(=O)Nc2ccc(F)nc2)CCCN1c1nc(Nc2cc(C3CC3)n[nH]2)c2cccn2n1`, the “cell viability z-score within plate” value was -1.16 ± 0.41. Then `Cc1cc2c(F)c(Oc3ncnn4cc(OC[C@@H](C)O)c(C)c34)ccc2[nH]1`, with -1.45 ± 0.81; and `CNC(=O)c1cc(COc2nnc(Nc3ccc(Cl)cc3)c3ccoc23)ccn1` [Telatinib], with -1.65 ± 1.2. The same measure for `O=C(O)[C@]1(Cc2cccc(Nc3nccs3)n2)CC[C@@H](Oc2cccc(Cl)c2F)CC1`: -1.08 ± 1.

Regarding `Clc1ccc(Nc2nnc(Cc3ccncc3)c3ccccc23)cc1` [Vatalanib (PTK787) 2HCl], the “cell viability z-score within plate” value is -0.254 ± 0.59. With `Cc1[nH]nc2ccc(-c3cncc(OC[C@@H](N)Cc4ccccc4)c3)cc12`, the “cell viability z-score within plate” value amounted to 0.657 ± 0.13. Then `O=C1NC(=O)[C@@H](c2cn3c4c(cccc24)CCC3)[C@@H]1c1c[nH]c2ccccc12` [Tivantinib (ARQ 197)], with -1.26 ± 0.51; and `COC(=O)c1ccc2c(c1)NC(=O)/C2=C(\Nc1ccc(N(C)C(=O)CN2CCN(C)CC2)cc1)c1ccccc1` [Nintedanib (BIBF 1120)], with 0.242 ± 0.43. Then `N#CC1(c2ccc(NC(=O)c3cccnc3NCc3ccncc3)cc2)CCCC1` [Apatinib], with 0.121 ± 0.33; and `Nc1ccc(-c2ccc3ncc4ccc(=O)n(-c5cccc(C(F)(F)F)c5)c4c3c2)cn1` [Torin 2], with 0.796 ± 0.29; and `O=c1cc(N2CCOCC2)oc2c(-c3ccccc3)cccc12`, with 0.828 ± 0.37.

`NC(=O)c1ccc(N(C(N)=O)c2c(F)cccc2F)nc1-c1ccc(F)cc1F`: the “cell viability z-score within plate” value was -1.05 ± 0.15. The same measure for `NC(=O)c1ncn([C@@H]2O[C@H](CO)[C@@H](O)[C@H]2O)c1N` [AICAR (Acadesine)]: 0.371 ± 0.82; for `CCn1c(=O)c(-c2ccc(-c3cncs3)cc2Cl)cc2cnc(Nc3ccc(N4CCN(C)CC4)cc3)nc21`: 0.491 ± 0.12; for `CN(C)CCCn1cc(C2=C(c3c[nH]c4ccccc34)C(=O)NC2=O)c2ccccc21`: -0.651 ± 0.3. Then `CC(C)(C)NS(=O)(=O)c1cncc(-c2cc(F)c3nc(N)nn3c2)c1`, with 0.16 ± 0.77. Then `CC[C@@H]1C(=O)N(C)c2cnc(Nc3ccc(C(=O)NC4CCN(C)CC4)cc3OC)nc2N1C1CCCC1`, with -1.49 ± 0.57.

Take `CC(C)c1cnn2c(NCc3ccccc3)cc(NCCCCCCN)nc12`: the “cell viability z-score within plate” value was 0.577 ± 0.3. The same measure for `C#Cc1cccc(Nc2ncnc3cc(OC)c(OCCCCCCC(=O)NO)cc23)c1`: -0.217 ± 0.35; for `N#CCNC(=O)c1ccc(-c2ccnc(Nc3ccc(N4CCOCC4)cc3)n2)cc1` [Momelotinib (CYT387)]: -1.97 ± 1.

In the case of `CCCS(=O)(=O)Nc1ccc(F)c(C(=O)c2c[nH]c3ncc(-c4ccc(Cl)cc4)cc23)c1F` [Vemurafenib (PLX4032, RG7204)], the “cell viability z-score within plate” value is -3.08 ± 1.3. Regarding `CCN(CC)CCNC(=O)c1c(C)[nH]c(/C=C2\C(=O)Nc3ccc(F)cc32)c1C` [Sunitinib Malate], the “cell viability z-score within plate” value was -0.049 ± 0.26. The same measure for `C[C@@H](NC(=O)c1ncnc(N)c1Cl)c1ncc(C(=O)Nc2cc(C(F)(F)F)c(Cl)cn2)s1`: 0.647 ± 0.28; for `Oc1cc(O)cc(/C=C/c2ccc(O)c(O)c2)c1` [Piceatannol]: -0.333 ± 0.2; for `COc1cc(Nc2ncc(F)c(Nc3ccc4c(n3)NC(=O)C(C)(C)O4)n2)cc(OC)c1OC` [R406 (free base)]: 0.533 ± 0.55.
